Inconclusive results are not listed. Values without a mark were called inactive. Unless noted, the call rests on the fitted dose curve; in most records, active means well fitted curve in either direction with a large enough effect (not every such curve was filed as active); inconclusive means small, poorly fitted or top-dose-only effect, or another doubt; inactive means flat fitted curve, though single readings scatter.

Sequence of 3',5'-cyclic-AMP phosphodiesterase 4B (Homo sapiens) (Q07343 whole entry, looked up): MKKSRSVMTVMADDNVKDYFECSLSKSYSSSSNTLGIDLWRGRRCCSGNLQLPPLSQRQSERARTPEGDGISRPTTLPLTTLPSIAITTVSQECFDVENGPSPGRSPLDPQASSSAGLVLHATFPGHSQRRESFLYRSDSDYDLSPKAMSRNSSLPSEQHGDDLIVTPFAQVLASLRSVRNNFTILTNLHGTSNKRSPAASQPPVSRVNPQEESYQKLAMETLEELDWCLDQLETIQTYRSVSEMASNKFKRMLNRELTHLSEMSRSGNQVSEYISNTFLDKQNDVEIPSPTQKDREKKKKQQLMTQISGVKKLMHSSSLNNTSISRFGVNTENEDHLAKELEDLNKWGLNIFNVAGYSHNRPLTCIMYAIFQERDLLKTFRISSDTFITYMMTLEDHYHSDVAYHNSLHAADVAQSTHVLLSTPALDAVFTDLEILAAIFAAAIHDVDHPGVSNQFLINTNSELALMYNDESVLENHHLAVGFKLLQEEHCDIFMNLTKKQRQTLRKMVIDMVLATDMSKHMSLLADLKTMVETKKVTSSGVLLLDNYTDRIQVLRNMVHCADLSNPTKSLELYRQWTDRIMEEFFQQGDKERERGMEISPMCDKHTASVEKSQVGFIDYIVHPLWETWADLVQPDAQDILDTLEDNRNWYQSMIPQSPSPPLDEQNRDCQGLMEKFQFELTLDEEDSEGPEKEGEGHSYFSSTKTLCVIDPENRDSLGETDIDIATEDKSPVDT

One assay has as its target Mitogen-activated protein kinase 10 (Mus musculus) (UniProt Q61831). The experiment in a line: JNK3 AlphaScreen Assay (AID 530).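 Further: kinase came from lysate of stimulated human HepG2 cells; signal reports phosphorylation of biotinylated GST-cJun 1-79 at Ser73 with 10 µM ATP; on the % scale 0 is the no-effect control and ±100 the full control effect.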 To be noted: JNK3 lysate, c-Jun phosphorylation; series mostly up to 57.1 µM; activity change, negative = inhibition: at the top concentration. An outline of the steps:
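Compound titrations were preincubated 15 minutes at room temperature with substrate, antibody and pre-activated JNK3-containing HepG2 lysate. Reactions were started with 10 uM ATP and stopped with EDTA-containing bead buffer for AlphaScreen detection.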
(In general: Bead proximity is the source of the signal in Alpha formats.)
As for `CCOC(=O)C1=C(C)NC(C)=C(C(=O)OC)[C@H]1c1cccc(Cl)c1Cl`, the “activity change, negative = inhibition” value is 10.3%.
The same measure, in the same setting: in the case of `CC[C@H](c1ccccc1)c1cc(C(C)(C)C)cc(C(C)(C)C)c1O` it was 6.57% [at 11.4 µM]; in that of `C[N+](C)(C)CCN(Cc1cccs1)c1ccccn1`, 0.454% [at 11.4 µM].
Turning to `C[N+](C)(C)[C@@H](C1=CCCC1=O)c1ccccc1`, the activity change, negative = inhibition was 5.46% [at 11.4 µM].
With `Cc1cccc(CNc2ccnc(-c3ccc(N(C)C)cc3)n2)c1`, the “activity change, negative = inhibition” value was -13.1%.

The next assay concerns the target 3',5'-cyclic-AMP phosphodiesterase 4B (Homo sapiens) (UniProt Q07343). The experiment in a line: qHTS Assay for Inhibitors of PDE-IV (AID 607; active means well fitted activation curve with a large enough effect in the main read-out, with a control signal flat, not every such curve was filed as active; further: % of control where 0% means no effect). To be noted: HEK293 ACTOne CNG channel cells, membrane potential fluorescence; series mostly up to 22.9 µM; activation (PDE inhibition): at the top concentration. A digest of the protocol:
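ACTOne HEK293 cells carry a modified cAMP-gated CNG channel and express endogenous PDE4; plated 1000 cells/well, compounds up to 22.9 uM final. Membrane-potential dye fluorescence (ex 535/em 590) was read; parental cells received 10 uM forskolin + 100 uM RO 20-1724.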
Turning to `CCOC(=O)C1=C(C)NC(C)=C(C(=O)OC)[C@H]1c1cccc(Cl)c1Cl`, the “activation (PDE inhibition)” value is 19.9%.
Regarding `CC[C@H](c1ccccc1)c1cc(C(C)(C)C)cc(C(C)(C)C)c1O`, the “activation (PDE inhibition)” value is 21.6%.
Turning to `C[N+](C)(C)CCN(Cc1cccs1)c1ccccn1`, the “activation (PDE inhibition)” value was -7.15%.
Consider `NC[C@@H]1O[C@@H](O[C@H]2[C@@H](O)[C@H](O[C@@H]3[C@H](O)[C@H](N)C[C@H](N)[C@H]3O[C@@H]3O[C@@H](CO)[C@H](O)[C@H](O)[C@@H]3N)O[C@H]2CO)[C@H](N)[C@H](O)[C@@H]1O`, for which the “activation (PDE inhibition)” value was 19.9%.
`C[N+](C)(C)[C@@H](C1=CCCC1=O)c1ccccc1`: the “activation (PDE inhibition)” value is -2.3%.

The values above are taken from PubChem BioAssay (NCATS).
